# Assay results reported in PubChem BioAssay AID686978 (National Center for Advancing Translational Sciences (NCATS), 2013).
# Several values for one entry are separate records, joined by “and”; a condition that tells them apart may be missing. Identical values can stand only once. Screen size: about 420,000 compounds; about 64,000 (15%) were called active. Another 27% or so got no clear call; they are omitted. Calls come from the whole dose curve; as a rule, active = well fitted inhibition curve with a large enough effect; inconclusive = small, poorly fitted or top-dose-only effect; inactive = flat fitted curve, though single readings scatter. These entries were drawn from the full list. Entries that show only a call come without a potency. Numbered stars: 1 amine (or outer) side, 2 acyl side, 3 side chain; on linkers, the order of the positions; unused ones are H or OH. Bridge positions count the residues as written; N and C are the ends. Square brackets hold non-standard residues; d marks the D form. Peptide text beside a SMILES is read from it. * marks the point of attachment. X11 = NC1=N[C@@H]([C@H](N[*:1])C(=O)[*:2])C[C@H](O)N1; ΔAla(Z-3-ureido) = NC(=O)N/C=C(\N)C(=O)O; β3hOrn = NCCC[C@H](N)CC(=O)*; Dap = NC[C@H](N)C(=O)O
# Assay: qHTS for Inhibitors of human tyrosyl-DNA phosphodiesterase 1 (TDP1): qHTS in cells in absence of CPT; note: nearly all actives have a fitted effect of over 55% in size
# Details: DT40 Tdp1-/- hTDP1 cells, no CPT, ATP luminescence, 48 h; activity change, negative = growth inhibition: at 46.2 µM (top of the series)
# Outline: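 DT40 Tdp1-/-;hTDP1 cells, no CPT (DMSO vehicle only), 400 cells/well; compounds pin-transferred; ≥48 hr, 37 °C; CellTiter-Glo 30 min RT dark, luminescence read.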
# Potency is the fitted concentration of half-maximal effect.
row,Compound,Potency
1,CCCc1nnc(NC(=O)CCC(=O)N2CCN(S(=O)(=O)c3ccc(OC)cc3)CC2)s1,inactive
2,Cc1cc(C)c(NC(=O)CN2CCOCCOCCOCCOCC2)c(C)c1,inactive
3,Cc1ccc(N2C(=O)C3C4C=CC(CC4)C3C2=O)cc1Cl (configuration not stated),inactive
4,O=C(NCc1ccccc1Cl)NC(=O)c1csc([N+](=O)[O-])c1,inactive
5,COc1ccc(N2CCN(C(=O)CNS(=O)(=O)c3ccc(C)c(C)c3)CC2)cc1,inactive
6,CN(Cc1nc(-c2cnccn2)no1)Cc1n[nH]c2c1CCCCC2,inactive
7,Cc1nnc(N2CCCC(C(=O)NCCN(C)C)C2)c2nn(-c3ccccc3)c(C)c12 (configuration not stated),inactive
8,COC(C)(C)[C@]12CC(O)(C(C)C)ON1[C@H]1CCCCC1N2O (some centres not stated),inactive
9,CC(C)Nc1nc(N(c2ccccc2)c2ccccc2)nc(-n2ccnc2)n1,inactive
10,NC(=O)COc1ccccc1C(=O)NC12CC3CC(CC(C3)C1)C2,inactive
11,C/C(=N\NC(=O)c1cccc(N2CCCC2=O)c1)c1ccc(N)cc1,inactive
12,Cc1ccc(S(=O)(=O)N(c2cccc(C)c2)C2CCS(=O)(=O)C2)cc1 (configuration not stated),inactive
13,O=C(NCc1cccnc1)c1cc(S(=O)(=O)N2CCOCC2)c(Cl)cc1Cl,inactive
14,CC(C)OCCCn1c(SCC(=O)c2ccccc2)nc2c(sc3ccccc32)c1=O,inactive
15,COc1ccc(NC(=O)CN(C)C(=O)CNC(=O)C2CCCCC2)cc1,inactive
16,O=C(c1cccc(S(=O)(=O)N2CCCC2)c1)N(Cc1ccco1)C1CCS(=O)(=O)C1 (configuration not stated),inactive
17,COc1ccc(CCNC(=O)Nc2ccc3c(c2)c(=O)n(C)n3C)cc1OC,inactive
18,CC1=C(C(=O)Nc2ccccc2)C(c2cccs2)C(C#N)=C(SCC#N)N1 (configuration not stated),7.31 µM (active)
19,CCOc1ccccc1NC(=O)Cn1nnc(C(=O)NCc2cccs2)c1N,130 nM (active) and 51.7 nM (active)
20,CCCCNC(=O)OC(C)CNC(=O)OC (configuration not stated),inactive
21,Cc1ccc(OCC(=O)N/N=C\c2ccco2)c(C)c1,inactive
22,Cc1oc(-c2cccc(NC(=O)c3ccccc3)c2)nc1CNC(=O)c1cnc2ccccn2c1=O,inactive

row,Compound,Potency
1,COc1ccc(OC)c(-c2csc(NC(=O)COC(=O)C3CC3)n2)c1,inactive
2,Cc1ccc(C)c(CN2C(=O)c3ccccc3S(=O)c3ccc(C(=O)N4CCOCC4)cc32)c1 (configuration not stated),inactive
3,COC(=O)Cn1c(=NC(=O)c2cc(OC)c(OC)c(OC)c2)sc2cc(OC)ccc21,inactive
4,O=C(CN1C(=O)NC2(CCOc3ccccc32)C1=O)Nc1cccc([N+](=O)[O-])c1 (configuration not stated),20.6 µM (active)
5,Cc1ccccc1Nc1c([N+](=O)[O-])ccc2nonc12,inactive
6,OC(c1cc(Cl)cc(Cl)c1)c1ncc(-c2ccccc2C(F)(F)F)[nH]1 (configuration not stated),inactive
7,COc1ccc2oc(=N)c(C(=O)Nc3ccc(Br)cc3)cc2c1,inactive
8,CCOC(=O)c1nc(Nc2ccc(C(=O)OC)cc2)c2ccccc2n1,8.2 µM (active) and 20.6 µM (active)
9,COc1cc(C(=O)N2CCOC23CCN(Cc2ccccc2)CC3)cc(OC)c1OC,inactive
10,CN(C)c1nc(NN)nc(Nc2ccc(F)cc2)n1,inactive
11,O=C(Cn1ccc(=O)[nH]c1=O)Nc1ccc(C(=O)O)c(O)c1,inactive
12,COc1ccc(CNc2nc3c(c(=O)[nH]c(=O)n3C)n2Cc2ccccc2)cc1,inactive
13,COc1cc(/C=N/Nc2nn3cnnc3c3ccccc23)cc(OC)c1OC,16.4 µM (active)
14,CN(C)C(=O)CCc1ccc2c3c([nH]c2c1)[C@]1(CCc2ccccc2)[C@@H](C(=O)N2CCCCC2)C[C@H](CC(=O)NCCC2=CCCCC2)C(=O)N1CC3,9.2 µM (active)
15,CCOc1ccc2nc(N(CCN(C)C)C(=O)c3ccc4ccccc4c3)sc2c1,inactive
16,CCN1CC(CN(C)Cc2nc(-c3ccc(Cl)cc3)no2)CC1=O (configuration not stated),16.4 µM (active)
17,NCCC[C@H](N)CC(=O)N[C@H]1CNC(=O)[C@H]([C@H]2C[C@H](O)NC(N)=N2)NC(=O)/C(=C/NC(N)=O)NC(=O)[C@H](CO)NC(=O)[C@H](CO)NC1=O (β3hOrn-[Dap]SS[ΔAla(Z-3-ureido)][X11]; lactam 1-C),inactive
18,COC(=O)Nc1ccc(S(=O)(=O)Nc2cc(OC)nc(OC)n2)cc1,inactive
19,CCn1c(CNS(=O)(=O)c2ccc(Cl)cc2)n[nH]c1=S,inactive
20,Cc1ccccc1-n1nc(C)c2c1N=C1C(Cl)=CC(Cl)=CN1C2c1ccc(C(=O)O)cc1 (configuration not stated),inactive
21,Cc1cc(C(C)(C)C)cc(S(=O)(=O)Nc2ccc(C(=O)O)cc2)c1C,inactive
22,CCN(CC)c1ccc(C(=O)Nn2c(C)nc3ccccc3c2=O)cc1,inactive

row,Compound,Potency
1,COc1ccc(/C=C/C(=O)Nc2cccnc2)cc1OC,inactive
2,CCN1C(=O)[C@@H]2[C@@H](c3ccc(-c4cccc(Cl)c4)cc3)N3CCC[C@@]3(C(=O)OC)[C@@H]2C1=O,16.4 µM (active)
3,Cc1ccc(S(=O)(=O)Nc2nc3ccccc3nc2N2CCc3ccccc3C2)cc1,inactive
4,COc1cc(C(=O)OCc2cc(=O)n3ccsc3n2)ccc1OC(C)C,20.6 µM (active)
5,c1ccc(CCn2nnnc2CN2CCN(C3CCCC3)CC2)cc1,inactive
6,CCCCN1C(=S)NC[C@@H]1C(C)CC (some centres not stated),inactive
7,COc1ccc(-c2ccc3[nH]c4c(c3c2)CCN2C[C@H]3[C@H](C)ON(C)[C@H]3C[C@@H]42)cc1,20.6 µM (active)
8,O=C(Nc1nc2ccc([N+](=O)[O-])cc2s1)c1ccncc1,inactive
9,COc1ccc(N2CCN(C(=O)c3cccs3)CC2)cc1,inactive
10,Cc1cc(C)n(-c2c(F)c(F)c(COC(=O)c3ccccc3)c(F)c2F)n1,inactive
11,CC(=O)c1c(N)n(C)c(=O)n(C)c1=O,inactive
12,Cc1cccc(NC(=O)CSc2nnc(-c3ccco3)o2)c1,inactive
13,Cc1ccc(S(=O)(=O)N2CCN(C(=O)COC(=O)CNC(=O)c3ccc(C(C)(C)C)cc3)CC2)c(C)c1,inactive
14,CSc1ccc(CNC(=O)c2ccc(NC(=O)C3=CSCCO3)cc2)cc1,inactive
15,O=C(Nc1ccccc1)c1nnsc1S(=O)(=O)c1ccc(Cl)cc1,2.59 µM (active)
16,CSc1cccc(NC(=O)CSc2ccccc2)c1,inactive
17,COc1ccc2oc(=O)cc(-c3cc4ccccc4o3)c2c1,inactive
18,CCN(Cc1ccccc1)C(=O)CSc1nc(C)cc2c1C(=O)OC2,inactive
19,COc1ccccc1Cn1c(=S)[nH]c2cc(C(=O)N3CCN(C)CC3)ccc2c1=O,inactive
20,Cc1ccc(C(=O)NC(C)c2ccccc2)cc1Br (configuration not stated),inactive
21,CC1=CC(=C(C#N)c2nc3ccccc3s2)C=C(C)N1c1ccc(F)cc1F,18.4 µM (active)
22,CCOC(=O)c1c(C)oc(C)c(C(=O)OCC)c1=O,inactive

row,Compound,Potency
1,Cc1cc(OC(C)C(=O)NC2CC(C)(C)NC(C)(C)C2)c2c(C)cc(=O)oc2c1 (configuration not stated),inactive
2,COc1cc(N/C=C2\CC(=O)NC(C)=C2C#N)cc(OC)c1OC,25.9 µM (active)
3,O=C(O)c1c(NC(=O)N2CCCC2)sc2c1CCCC2,inactive
4,COc1ccc(CNC(=O)COc2cccnc2[N+](=O)[O-])cc1,inactive
5,N#Cc1ccc(-c2ccc(Cl)cc2)nc1Oc1ccc(F)cc1,inactive
6,Cc1[nH]c2ccc(S(N)(=O)=O)cc2c1C,inactive
7,Clc1ccc(-n2nnnc2CN2CCCCC2)cc1Cl,inactive
8,CCCCn1c(SCC(=O)NCC2CCCO2)nc2ccc(N3CCOCC3)cc2c1=O (configuration not stated),inactive
9,CCOC(=O)c1sc2nc(SC)nc(-c3ccccc3)c2c1N,inactive
10,Cc1ccc(S(=O)(=O)N2CCC(C(=O)NCC3CCCO3)CC2)cc1 (configuration not stated),inactive
11,CSc1cccc(NC(=S)N(Cc2ccccc2)Cc2ccccn2)c1,20.6 µM (active)
12,CCCCNC(=O)CCn1nc(-c2ccc(Cl)cc2)ccc1=O,inactive
13,O=C(NCCc1ccc(C(F)(F)F)cc1)c1ccc2c(c1)OCO2,inactive
14,Cc1nc2nc(COc3ccccc3)[nH]n2c(=O)c1C,inactive
15,COc1cc(/C=C(\C#N)c2nc3ccccc3[nH]2)ccc1O,23.1 µM (active)
16,CN(CC1CCCO1)S(=O)(=O)c1ccc(C(=O)Nc2ccc([N+](=O)[O-])cc2)cc1 (configuration not stated),5.8 µM (active)
17,C[C@H](NC(=O)C1CC(=O)N(c2ccc3c(c2)OCO3)C1)C(=O)NCc1ccco1 (some centres not stated),inactive
18,COc1ccc(-c2[nH]ncc2CN(C)Cc2c(C)n[nH]c2C)c(OC)c1,inactive
19,COc1ccc(CNC(=O)CCC(=O)Nc2nnc(C(C)C)s2)cc1,inactive
20,CCOC(=O)Nc1ccc(NC(=O)OCC)cc1,inactive
21,CCOC(=O)/C(C#N)=C/c1ccc(N2CCCCC2)cc1,inactive
22,CSCCC(NC(=O)COc1ccccc1)C(=O)OCCOc1ccc(Br)cc1 (configuration not stated),inactive

row,Compound,Potency
1,COc1ccc(NC(=O)/C(C#N)=C\c2cc(OC)c(OCc3ccc(C(=O)O)cc3)cc2Br)cc1,inactive
2,CC1=C(C(=O)Nc2ccc(Cl)cc2)C(c2ccco2)NC(=O)N1 (configuration not stated),inactive
3,C/C=C/C(=O)OCC(=O)Nc1ccc(F)cc1Cl,inactive
4,O=C(COC(=O)c1ccc2c(c1)OCCO2)NCc1ccccc1Cl,inactive
5,COc1ccc(CCNC(=O)c2ccc(CSCc3ccc(C)cc3)o2)cc1OC,23.1 µM (active)
6,CCCc1ccc(OCc2ccc(C(=O)N/N=C/c3cccc([N+](=O)[O-])c3)o2)c(OC)c1,6.51 µM (active)
7,COc1ccc2c(CC(=O)NNC(=O)c3ccccc3F)coc2c1,inactive
8,CC(=O)c1nn(-c2ccc(OC(F)(F)F)cc2)nc1Nc1ccccc1,inactive
9,O=C1CC(c2ccccc2)CC2=C1C(c1ccco1)n1nc(C(F)(F)F)nc1N2 (configuration not stated),14.1 µM (active)
10,Cc1cccc(C(=O)Nc2ccc(S(=O)(=O)N3CCCCC3c3cccnc3)cc2)c1 (configuration not stated),18.4 µM (active)
11,COc1ccc(S(=O)(=O)N2CCOCC2)cc1C(=O)NC1CCCCC1,inactive
12,CCN(CC)c1ccc(NC(=O)CN2CCN(c3ccccn3)CC2)cc1,inactive
13,CC(=O)c1ccc(S(=O)(=O)N2CCC3(CC2)OCCO3)cc1,inactive
14,COc1cc2c(=O)n(C)c3ccccc3c2cc1OC,11.6 µM (active)
15,Cc1ccc(NC(=O)c2ccccn2)cc1S(=O)(=O)N1CCOCC1,inactive
16,CCOC(=O)C1CCN(C(=O)C2CCN(S(=O)(=O)c3c(C)noc3C)CC2)CC1,inactive
17,CCOC(=O)c1ccc(NC(=O)CSc2nnc(COc3ccccc3OC)n2C)cc1,inactive
18,CCc1ccccc1NC(=O)CSc1nnc([C@@H](NC(=O)OC(C)(C)C)C(C)CC)o1 (some centres not stated),inactive
19,CNC(=O)CN1C(=O)NC(c2ccccc2)(c2ccccc2)C1=O,inactive
